From PubChem BioAssay (Tox21)
“And” between values parts separate entries of the source, which are not always exact repeats. Equal entries are not always repeated. Records with an inconclusive call do not appear. The source made the active and inactive calls. Unless noted, the call rests on the fitted dose curve.

Columns and labels:
[1] = target: Thyrotropin receptor (Homo sapiens) (UniProt P16473); experiment: qHTS assay to identify small molecule agonists of the thyroid stimulating hormone receptor (TSHR) signaling pathway (AID 1224843); further: nearly all actives have a fitted effect of over 45% in size; further: potency means the concentration at half of the fitted maximal effect; on activation: on the % scale 0 is the no-effect control and ±100 the full control effect
Sequence of Thyrotropin receptor (Homo sapiens) (P16473 whole entry, looked up): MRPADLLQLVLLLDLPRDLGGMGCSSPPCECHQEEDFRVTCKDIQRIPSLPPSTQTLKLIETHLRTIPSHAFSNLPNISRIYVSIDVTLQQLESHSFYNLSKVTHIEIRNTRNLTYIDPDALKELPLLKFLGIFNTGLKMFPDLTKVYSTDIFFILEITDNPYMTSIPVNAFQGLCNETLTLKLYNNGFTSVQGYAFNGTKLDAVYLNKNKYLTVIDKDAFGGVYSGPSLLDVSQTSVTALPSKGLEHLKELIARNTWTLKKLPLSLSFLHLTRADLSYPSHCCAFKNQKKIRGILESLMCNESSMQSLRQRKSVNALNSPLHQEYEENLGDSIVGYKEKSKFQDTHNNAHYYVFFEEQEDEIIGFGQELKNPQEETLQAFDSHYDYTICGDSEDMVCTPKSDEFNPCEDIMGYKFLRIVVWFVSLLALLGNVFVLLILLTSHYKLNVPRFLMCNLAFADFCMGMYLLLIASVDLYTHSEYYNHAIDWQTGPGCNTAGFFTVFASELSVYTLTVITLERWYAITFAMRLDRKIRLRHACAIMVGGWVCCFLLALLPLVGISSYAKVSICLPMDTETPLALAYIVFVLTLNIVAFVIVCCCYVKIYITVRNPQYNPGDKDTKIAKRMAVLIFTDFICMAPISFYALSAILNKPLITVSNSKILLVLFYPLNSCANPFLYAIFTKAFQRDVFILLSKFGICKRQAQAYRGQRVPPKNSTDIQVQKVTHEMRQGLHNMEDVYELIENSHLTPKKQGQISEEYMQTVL
In short: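 TSHR-expressing HEK293 cells (800 per well) were exposed to compounds for 30 min at room temperature. cAMP was then detected by HTRF competition with cAMP-d2 and anti-cAMP cryptate, read after 1 h at room temperature. Fifteen concentrations, triplicate.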

[2] = qHTS assay to identify small molecule agonists of the hypoxia (HIF-1) signaling pathway - cell viability counter screen (AID 1224844); further: nearly all actives have a fitted effect of over 50% in size; further: potency means the concentration at half of the fitted maximal effect
In short: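 HRE-bla ME-180 cells in medium with 0.5% dialyzed FBS were preincubated 5 hrs at 37C, exposed to compounds for 17 hrs, then viability was read as CellTiter-Glo luminescence after 30 min at room temperature, in the reporter wells.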

[3] = qHTS assay to identify small molecule agonists of the hypoxia (HIF-1) signaling pathway (AID 1224846; active means well fitted activation curve with a large enough effect in the signal ratio in the repeat runs, not every such curve was filed as active; the % refers to the signal ratio; further: on the % scale 0 is the no-effect control and ±100 the full control effect)
In short: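 HRE-bla ME-180 cells (beta-lactamase reporter under hypoxia response element) were plated at 2,000 cells/well in medium with 0.5% dialyzed FBS, rested 5 hrs, then given compounds in DMSO for 17 hrs at 37C, 5% CO2. Reporter induction was read with CCF4-AM FRET substrate.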

[4] = qHTS assay to identify small molecule agonists of H2AX - cell viability counter screen (AID 1224847); further: nearly all actives have a fitted effect of over 30% in size; further: potency means the concentration at half of the fitted maximal effect
In short: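 For this counter screen, overnight-attached CHO-K1 cells received test compounds (15 concentrations, 0.76% DMSO final); 3 hr later at 37C, CellTiter-Glo reagent was added and luminescence recorded after 30 min at room temperature.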

[5] = qHTS RealTime-Glo MT Cell Viability Assay in HepG2 cells - 24 hour (AID 1224867; active means well fitted curve in the direction sought with a large enough effect in the repeat runs; an effect the other way counts as inactive or inconclusive; further: nearly all actives have a fitted effect of over 50% in size; further: potency means the concentration at half of the fitted maximal effect)
In short: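 Cell number in HepG2 cultures estimated from NanoLuc luminescence generated by metabolic reduction of a prosubstrate by living cells. The homogeneous, nonlytic format allowed repeated reads at 0, 8, 16, 24, 32 and 40 h of compound exposure.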

[6] = qHTS RealTime-Glo MT Cell Viability Assay in HEK293 cells - 32 hour (AID 1224868; active means well fitted curve in the direction sought with a large enough effect in the repeat runs; an effect the other way counts as inactive or inconclusive; further: nearly all actives have a fitted effect of over 50% in size; further: potency means the concentration at half of the fitted maximal effect)
In short: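 Homogeneous bioluminescent viability format in HEK293 cells (600 cells/well). Following 5 h at 37 C/5% CO2, 23 nL compound was pintooled; the signal was measured repeatedly during 40 h incubation.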

[7] = A CellTox Green Cytotoxicity Assay to monitor cytotoxicity in HEK293 cells - 0 hour (AID 1224869; active means well fitted curve in the direction sought with a large enough effect in the repeat runs; an effect the other way counts as inactive or inconclusive; further: on the % scale 0 is the no-effect control and ±100 the full control effect; nearly all actives have a fitted effect of over 50% in size)
In short: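 HEK293 cells premixed with CellTox Green dye were seeded at 600 cells/well and left 5 h at 37 C/5% CO2 before pin transfer of 23 nL compound in DMSO. Fluorescence from dye bound to dead-cell DNA was read during 40 h treatment.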

[8] = qHTS assay to identify small molecule agonists of the estrogen related receptor (ERR) signaling pathway from Tox21 library (AID 1224849); details: ERR reporter cell line, ONE-Glo luciferase, 18 h; at 92.4 µM (top of the series) unless noted; further: on the % scale 0 is the no-effect control and ±100 the full control effect; nearly all actives have a fitted effect of over 15% in size
In short: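 ERR reporter cell line (NTP) seeded, rested 6 h at 37 C/5% CO2, then pinned with Tox21 compounds in DMSO. After 18 h at 37 C, ONE-Glo luciferase luminescence was read following 30 min at room temperature.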

[9] = qHTS assay to identify small molecule agonists of H2AX (AID 1224845; active means well fitted activation curve with a large enough effect in the signal ratio in the repeat runs, not every such curve was filed as active; the % refers to the signal ratio; further: on the % scale 0 is the no-effect control and ±100 the full control effect)
In short: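 Wild-type CHO-K1 cells plated overnight, then exposed 3 hr at 37C to compounds at 15 concentrations (0.76% DMSO). Lysed, then HTRF anti-pH2AX(S139)-cryptate/anti-H2AX-d2 detection after 24 hr at room temperature; emissions 665 and 620 nm.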

[10] = qHTS assay to identify small molecule antagonists of the estrogen related receptor (ERR) signaling pathway from Tox21 library (AID 1224848; active means well fitted curve in the direction sought with a large enough effect in the repeat runs; an effect the other way counts as inactive or inconclusive)
In short: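 Cells: ERR line, 2,000/well; 6 h preincubation 37 C/5% CO2. Cpd in DMSO via pin tool; 18 h, 37 C. ONE-Glo, 30 min RT, luminescence.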

CC1CC(C)C(=O)C1=O (stereo not given)
inactive: Potency [1] | Potency [2] | outcome [3] | Potency [4] | Potency [5] | Potency [7]
active: Potency [6] 13.8 µM

Oc1ccc(Cl)c2cccnc12
inactive: Potency [1] | Potency [2] | outcome [3] | Potency [4] | activity change, positive = activation [8] -56.3% [at 42.5 µM] | Potency [5] | Potency [7]

CC(=O)c1cc2ccccc2s1
inactive: Potency [1] | Potency [2] | outcome [3] | Potency [4] | Potency [5] | Potency [6] | Potency [7]

NC1[C@H]2CN(c3nc4c(cc3F)c(=O)c(C(=O)O)cn4-c3ccc(F)cc3F)C[C@@H]12 (stereo not given in full)
inactive: Potency [1] | Potency [2] | outcome [3] | Potency [4] | Potency [5] | Potency [6] | Potency [7]
active: activity change, positive = activation [8] 59.2% [at 42.5 µM]

O=[N+]([O-])c1ccc(O/N=C/c2cc(Br)c(O)c(Br)c2)c([N+](=O)[O-])c1
inactive: Potency [1] | Potency [2] | outcome [3] | Potency [5] | Potency [7]
active: Potency [6] 43.4 µM

CO[C@]1(NC(=O)CSC(F)F)C(=O)N2C(C(=O)O)=C(CSc3nnnn3CCO)CO[C@H]21
inactive: Potency [1] | Potency [2] | outcome [3] | Potency [4] | Potency [5] | Potency [6] | Potency [7]

O=C(Cn1ccnc1[N+](=O)[O-])NCCO
inactive: Potency [1] | Potency [2] | outcome [3] | Potency [4] | Potency [5] | Potency [6] | Potency [7]

COc1ccccc1NC(=O)c1cc2ccccc2cc1O
active: Potency [4] 89.8 µM | Potency [10] 19.3 µM | Potency [6] 34.7 µM
inactive: Potency [1] | Potency [9] | activity change, positive = activation [8] -49.7% | Potency [7]

CC1=Nc2ccc3ccccc3c2C1(C)C
inactive: Potency [1] | Potency [2] | outcome [3] | activity change, positive = activation [8] -35.4% | Potency [5] | Potency [6] | Potency [7]

O=[N+]([O-])c1cc(C2CCCCC2)c(O)c([N+](=O)[O-])c1
active: Potency [4] 11.3 µM | Potency [6] 12.3 µM
inactive: Potency [1] | Potency [9] | activity change, positive = activation [8] -69.4% | Potency [7]

O=C(CCc1ccc(O)cc1)c1c(O)cc(O)cc1O
inactive: Potency [1] | Potency [2] | activity change, positive = activation [8] -22.5% | Potency [5] | Potency [7]
active: Potency [6] 39.8 µM

CN1C[C@H](C(=O)N[C@]2(C)O[C@@]3(O)[C@@H]4CCCN4C(=O)[C@H](Cc4ccccc4)N3C2=O)C[C@@H]2c3cccc4[nH]cc(c34)C[C@H]21
active: Potency [2] 12 µM | Potency [10] 29.8 µM | Potency [6] 21.3 µM
inactive: Potency [1] | activity change, positive = activation [8] -52.3% [at 42.5 µM] | Potency [7]

C[C@@H]1CC(=O)NN=C1c1ccc(NN=C(C#N)C#N)cc1
inactive: Potency [2] | activity change, positive = activation [8] -30.7% [at 42.5 µM] and -38.2% [at 42.5 µM] | Potency [7]
active: Potency [1] 0.841 µM | Potency [10] 13.3 µM

CCC(C)COC(=O)CC(C)C (stereo not given)
inactive: Potency [1] | Potency [4] | Potency [5] | Potency [6] | Potency [7]
active: Potency [2] 19.5 µM

CC(=O)NC1(c2cccc(F)c2)CCN(CC[C@@]2(c3ccc(Cl)c(Cl)c3)CN(c3ccccc3)C(=O)CO2)CC1
active: Potency [2] 39 µM | Potency [5] 43.8 µM | Potency [6] 17.4 µM
inactive: Potency [1] | outcome [3] | Potency [7]

CCn1cc(C(=O)O)c(=O)c2cc(F)c(N3CCNCC3)cc21
inactive: Potency [1] | Potency [2] | Potency [4] | Potency [5] | Potency [6] | Potency [7]

CCOc1ccccc1O[C@H](c1ccccc1)[C@H]1CNCCO1
inactive: Potency [1] | Potency [2] | outcome [3] | Potency [4] | Potency [5] | Potency [6] | Potency [7]

CC[C@]1(O)C[C@H]2CN(CCc3c([nH]c4ccccc34)[C@@](C(=O)OC)(c3cc4c(cc3OC)N(C=O)[C@H]3[C@@](O)(C(=O)OC)[C@H](OC(C)=O)[C@]5(CC)C=CCN6CC[C@]43[C@@H]65)C2)C1
inactive: Potency [1] | Potency [9] | Potency [4] | Potency [5] | Potency [7]
active: Potency [6] 0.0013 µM

Cc1cc(C)c(N)cc1C
inactive: Potency [1] | Potency [2] | outcome [3] | Potency [4] | Potency [5] | Potency [6] | Potency [7]

Oc1cccc(Nc2ccccc2)c1
inactive: Potency [1] | Potency [2] | outcome [3] | Potency [5] | Potency [7]
active: Potency [6] 14.4 µM
